The values below come from PubChem BioAssay AID2280 (The Scripps Research Institute Molecular Screening Center, 2010).

Molecules are shown by their SMILES. Among all 320,000 compounds or so, about 1,400 (0.44%) were called active. The full list was thinned out, with actives kept by preference. A number with no mark means an inactive call.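 The calls were made as follows: active = percent inhibition above a per-plate cutoff, the plate mean of test compounds plus 3 SD (cut at about 30% in these data); inactive = the rest.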

Chain of Female germline-specific tumor suppressor gld-1 (Caenorhabditis elegans) (Q17339 whole entry, looked up): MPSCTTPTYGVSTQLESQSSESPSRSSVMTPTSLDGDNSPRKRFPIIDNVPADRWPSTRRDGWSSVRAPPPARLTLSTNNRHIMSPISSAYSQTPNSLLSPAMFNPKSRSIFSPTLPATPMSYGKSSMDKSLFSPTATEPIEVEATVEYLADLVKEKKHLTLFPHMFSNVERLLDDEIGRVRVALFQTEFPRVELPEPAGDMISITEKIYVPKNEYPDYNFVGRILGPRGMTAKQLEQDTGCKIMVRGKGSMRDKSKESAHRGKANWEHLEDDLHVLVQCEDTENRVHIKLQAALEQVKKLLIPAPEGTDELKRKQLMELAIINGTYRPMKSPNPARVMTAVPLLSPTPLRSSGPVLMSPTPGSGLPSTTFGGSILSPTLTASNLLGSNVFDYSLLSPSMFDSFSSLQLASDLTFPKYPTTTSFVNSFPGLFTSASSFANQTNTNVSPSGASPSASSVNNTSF

This assay concerns the target Female germline-specific tumor suppressor gld-1 (Caenorhabditis elegans) (UniProt Q17339). Put plainly: small molecules blocking C. elegans GLD-1 RNA recognition – biochemical, fluorescence polarization, primary screen (AID 2280).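 Also: 0% = DMSO wells with GLD-1 and probe and 100% = wells lacking GLD-1.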 To be noted: purified GLD-1 + fluorescein TGE RNA, at 5.96 µM, hits give high values. (In fluorescence polarisation assays a small probe gives low polarisation when free and higher when bound to something large.)
One may read the inhibition as the relative decrease from the control value, in per cent. In the case of `CCC(C)[C@@H](C(=O)N1CCNCC1)n1cc(CCCCN)nn1` (some centres undefined), the inhibition was 3.86%. In the case of `COc1cc(/C=C2\Oc3ccc(C#Cc4ccc(O)cc4)cc3C2=O)cc(OC)c1` it was -7.59%; in that of `O=C(O)CCn1c(Cc2ccccc2)nc2ccccc21`, -2.47%; in that of `O=C1c2ccccc2C(=O)c2c1cccc2N1CCN(CCO)CC1`, 48.6% (active).

Consider `O=C(C1=C(O)C(=O)N(Cc2ccccc2)C1c1cccnc1)c1ccco1` (centres undefined), for which the inhibition was -1.41%.

For `COc1ccc(N2CC(C(=O)NCCN3C(=O)S/C(=C\c4cccnc4)C3=O)CC2=O)c(OC)c1` (centres undefined), the inhibition is 118% (active). Turning to `O=C(Cc1ccc(S(=O)(=O)N2CCOCC2)s1)N1CCN(c2ccc(C(F)(F)F)cc2[N+](=O)[O-])CC1`, the inhibition was 8.86%. Turning to `CC(OC(=O)c1ccc2noc(-c3ccccc3)c2c1)C(N)=O` (centres undefined), the inhibition is 6.97%. For `COc1ccccc1C(=O)Nc1nc2nc(-c3ccccc3)cc(=O)n2[nH]1`, the inhibition is 0.62%. Take `Cc1ccc2nc(N3C(=O)C(O)=C(C(=O)c4ccco4)C3c3cccc(O)c3)sc2c1` (centres undefined): the inhibition is 0.27%. On to `O=C1CN(C(=O)COC(=O)c2cnc(Cl)c(Cl)c2)c2ccccc2N1`, for which the inhibition was 6.14%. As to `COC(=O)c1cn(C)c2ccc(S(=O)(=O)N3CC(C)CC(C)C3)cc2c1=O` (centres undefined), the inhibition was 3.86%.

On to `N/C(=N\OC(=O)CCn1cccc(C(F)(F)F)c1=O)c1ccc(OC(F)(F)F)cc1`, for which the inhibition is -1.66%. Turning to `COc1ccccc1C(=O)NCCC(=O)NCC(c1ccco1)N1CCCCC1` (centres undefined), the inhibition was 3.67%. Under `O=C(NC1CCCC1)C(=O)c1c[nH]c2ccccc12` stands 6.85%; under `CCCCN(C(=O)CSCC(=O)Nc1ccc(OC)cc1)c1c(N)n(CCC)c(=O)[nH]c1=O`, 4.96%; under `CCC(=O)Nc1ccc(S(=O)(=O)Nc2c(NC)c3ccccc3oc2=O)cc1`, 0.71%.

As for `COc1ccc(/C=C(\C#N)c2c[nH]c3ccccc23)cc1`, the inhibition is 8.67%. Under `O=C(Cn1cnc2ccccc21)Nc1ccccc1-c1ccccc1` stands 1.53%. With `CCC(CO)Oc1cc(NCc2ccccc2)c2ncn(C3CCCC3)c2c1` (centres undefined), the inhibition is 5.5%. Under `CC1=CC2=NC(=O)/C(=C/c3coc4ccccc4c3=O)C(=N)N2O1` stands 32.9% (active). As for `CCSc1nc2sc3c(c2c(=O)[nH]1)CC(C)(C)OC3`, the inhibition is -5.06%. In the case of `COCCN1C=C2C(=O)C(C)(OC(=O)C3CCCC3)C(=O)C=C2C=C1c1ccsc1` (centres undefined), the inhibition is 23.1%. Under `CCN(c1ccc2c(c1)OCO2)S(=O)(=O)c1cc(Br)cc2c1N(C(=O)C1CC1)CC2` stands 2.82%.
